The list is not random: actives were taken first. Their share in the collection is about 8.8%.
HT1080NT lethal: kills 2HG-producing HT-1080-NT fibrosarcoma cells. HT-1080-NT fibrosarcoma viability, CellTiter-Glo ATP luminescence, 48 h. hit rate 1.6% among 360,000. Potency, µM (doses to about 46.1 µM), without a hit: at the top dose activity, negative = less viability, hits mostly cytotoxic;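 also: NT is the 2HG producing partner of a matched IDH1 knockdown line; potency is read from the fitted curve at half-maximal effect; 0% = DMSO-treated cells and -100% = media-only wells without cells; nearly all actives have a fitted effect of over 55% in size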
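Fibrosarcoma NT cells, 750 per well in 5% FBS RPMI, were exposed to compound for 48 hours. Viability: CellTiter-Glo luminescence.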
KB-3-1 tox: kills parental KB-3-1 adenocarcinoma cells; hit rate 1.4% among 400,000; KB-3-1 viability, CellTiter-Glo ATP luminescence, 72 h; Potency, µM (highest dose often 46.1 µM), most hits filed as cytotoxic; also: potency is read from the fitted curve at half-maximal effect; nearly all actives have a fitted effect of over 60% in size
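Cytotoxicity measured as CellTiter-Glo luminescence after 72 h at 37 C. Compound titrations were pinned onto drug-naive KB-3-1 parental adenocarcinoma cells grown in DMEM with 10% FBS, and normalized data fitted to concentration-response curves.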
KB-V1 MDR tox: kills drug-selected multidrug resistant KB-V1 cells | KB-V1 MDR cells viability, CellTiter-Glo, 72 h | Potency, µM (titrated, usually from 46.1 µM), usual class: cytotoxic | hit rate 3.4% among 400,000; also: potency is read from the fitted curve at half-maximal effect; nearly all actives have a fitted effect of over 60% in size
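KB-V1, DMEM (no phenol red) + 10% FBS; cpd pin-transferred, titration series; 72 h, 37 degrees C; CellTiter-Glo, luminescence. Data normalized, curve-fit.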
HT1080 IDH1KD tx: kills HT-1080 cells with IDH1 knockdown | HT-1080 IDH1 knockdown viability, ATP luminescence, 48 h | Potency, µM (series often up to 46.1 µM), inactives show top-dose activity, negative = toxicity, usual class: cytotoxic | hit rate 2% among 360,000 | AID 686971;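 also: potency is read from the fitted curve at half-maximal effect; 0% = DMSO wells and -100% = cell-free medium wells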
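Cytotoxicity counter-line: IDH1KD HT-1080, 48 h, CellTiter-Glo. Curves classed by r2, magnitude and activity.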
IL-1B inflam inh: inhibitors of inflammasome signaling (IL-1 beta secretion). THP-1 LPS/ATP IL-1B secretion, AlphaLISA, 16 h; stronger effect = lower value. hit rate 4.7% among 360,000. activity change, % at 57.5 µM. AID 743279; in the data active = activity change below about -50%; inconclusive = mostly about -30% to -49%
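Secreted IL-1B measured by AlphaLISA bead assay after 16 h compound exposure of THP-1 cells; compounds (final up to 57.5 uM) added 1 h before LPS (250 ng/mL) and ATP (1.25 mM) stimulation; lower signal means less secretion.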
* = called active by the depositor. Unless noted, calls follow the shape of the dose curve; as a rule, active = well fitted curve in the direction sought with a large enough effect; inconclusive = small, poorly fitted or top-dose-only effect, or another doubt; inactive = no such curve, though single readings can be large; an effect the other way counts as inactive or inconclusive. Unless noted, % is scaled to controls: 0 for no effect and ±100 for the full control effect.

COc1ccc2cc3cc(C(=O)Nc4ccccc4C)oc3nc2c1 was read as KB-3-1 tox inactive and KB-V1 MDR tox inactive.
CC(C)[C@H](NC(=O)c1c(F)cccc1F)C(=O)OCC(=O)NNC(=O)c1ccccc1 was read as HT1080NT lethal -1%, KB-3-1 tox inactive, KB-V1 MDR tox inconclusive, HT1080 IDH1KD tx 0% and IL-1B inflam inh -2.
For Fc1ccc(-n2nnnc2-c2cnc(-c3cccs3)nc2C(F)(F)F)cc1 the results were HT1080NT lethal -11%, KB-3-1 tox inconclusive, KB-V1 MDR tox 23µM*, HT1080 IDH1KD tx inconclusive and IL-1B inflam inh -80*.
CC(=O)Nc1ccc(-c2csc(N/N=C(/C)c3ccccc3)n2)cc1 was read as HT1080NT lethal -23%, KB-3-1 tox inactive, KB-V1 MDR tox inactive, HT1080 IDH1KD tx -8% and IL-1B inflam inh -70*.
For O=C1/C(=C/c2ccc(N3CCOCC3)o2)SC(=Nc2ccccc2)N1CCc1c[nH]c2ccccc12 the results were HT1080NT lethal 7.3µM*, KB-3-1 tox inconclusive, KB-V1 MDR tox inconclusive, HT1080 IDH1KD tx 4.1µM* and IL-1B inflam inh -99*.
For CCCSc1nsc(NC(=O)C(c2ccccc2)c2ccccc2)n1 the results were HT1080NT lethal inconclusive, KB-3-1 tox 26µM*, KB-V1 MDR tox inconclusive, HT1080 IDH1KD tx inconclusive and IL-1B inflam inh -9.
Screening CC(C)(C)C1CCc2c(sc3ncn(N)c(=N)c23)C1 (stereo not drawn) returned HT1080NT lethal -30%, KB-3-1 tox inconclusive, KB-V1 MDR tox inactive, HT1080 IDH1KD tx inconclusive and IL-1B inflam inh -75*.
For Cc1ccc(C)c(S(=O)(=O)ON2C(=O)c3ccccc3C2=O)c1 the results were HT1080NT lethal inconclusive, KB-3-1 tox inconclusive, KB-V1 MDR tox inactive, HT1080 IDH1KD tx 13µM* and IL-1B inflam inh -18.
Screening FC(F)Sc1ccc(NC(=S)NC(c2ccccc2)c2ccccc2)cc1 returned HT1080NT lethal inconclusive, KB-3-1 tox inconclusive, KB-V1 MDR tox inconclusive, HT1080 IDH1KD tx inconclusive and IL-1B inflam inh -68*.
O=C(Nc1c2c(nn1-c1ccc(Cl)cc1)CS(=O)(=O)C2)C1CC1 was read as HT1080NT lethal 2%, KB-3-1 tox inactive, KB-V1 MDR tox inactive, HT1080 IDH1KD tx 3% and IL-1B inflam inh 0.
`Cc1nn(Cc2ccc(F)cc2)c(C)c1NC(=O)c1nn(C)cc1Cl` gave HT1080NT lethal -13%, KB-3-1 tox inactive, KB-V1 MDR tox 9.2µM*, HT1080 IDH1KD tx 0% and IL-1B inflam inh 1.
CC[n+]1oc(-c2ccccc2)cc1C was read as HT1080NT lethal 9%, KB-3-1 tox inconclusive, KB-V1 MDR tox inactive, HT1080 IDH1KD tx 2% and IL-1B inflam inh 8.
For COc1ccc(N2CCn3c2nc2c3c(=O)n(CCCc3ccccc3)c(=O)n2C)c(OC)c1 the results were HT1080NT lethal -22%, KB-3-1 tox inconclusive, KB-V1 MDR tox 9.2µM*, HT1080 IDH1KD tx -27% and IL-1B inflam inh -22.
Screening COC(=O)Cn1nc(-c2ccc(C)c(S(=O)(=O)N(C)C)c2)c2ccccc2c1=O returned HT1080NT lethal 2%, KB-3-1 tox inactive, KB-V1 MDR tox 18µM*, HT1080 IDH1KD tx 7% and IL-1B inflam inh 18.
`Cc1cc(Cl)c2ccc3ccccc3c2n1` gave HT1080NT lethal 10%, KB-3-1 tox inactive, KB-V1 MDR tox inactive, HT1080 IDH1KD tx 15% and IL-1B inflam inh 0.
For O=S(Cc1ccc(Cl)cc1)CC(O)(c1ccccc1)c1ccccc1 (stereo not drawn) the results were HT1080NT lethal 10%, KB-3-1 tox inactive, KB-V1 MDR tox inactive, HT1080 IDH1KD tx 11% and IL-1B inflam inh 14.
For COc1ccc(C(=O)c2sc(Nc3ccccc3F)nc2N)cc1 the results were HT1080NT lethal 13%, KB-3-1 tox inactive, KB-V1 MDR tox inactive, HT1080 IDH1KD tx 3% and IL-1B inflam inh inconclusive.
Screening CCOC(=O)N1CCC(N2C(=O)c3ccccc3C2Nc2c(C)cccc2C)CC1 (stereo not drawn) returned HT1080NT lethal -3%, KB-3-1 tox inactive, KB-V1 MDR tox inactive, HT1080 IDH1KD tx 0% and IL-1B inflam inh 4.
Screening Cc1nc2ccccc2c(=O)n1-c1ccc(NC(=O)c2ccccc2[N+](=O)[O-])cc1 returned KB-3-1 tox inactive and KB-V1 MDR tox inactive.
`CC(=O)n1cc(N(C(=O)CCl)c2ccccc2)c2ccccc21` gave HT1080NT lethal 2.6µM*, KB-3-1 tox inconclusive, KB-V1 MDR tox inconclusive, HT1080 IDH1KD tx 2.6µM* and IL-1B inflam inh -92*.
Screening CSc1ccc(CCNC(=O)C2CCCN(c3ncnc4c3nc3n4CCCCC3)C2)cc1 (stereo not drawn) returned HT1080NT lethal -5%, KB-3-1 tox inconclusive, KB-V1 MDR tox inactive, HT1080 IDH1KD tx -6% and IL-1B inflam inh -69*.
`Cc1ccccc1OCC(=O)N(Cc1ccc(C(C)C)cc1)C1CCS(=O)(=O)C1` (stereo not drawn) gave KB-3-1 tox inactive and KB-V1 MDR tox inactive.
CC(=O)N1N=C2c3ccccc3CCC2C1c1ccc(F)cc1 (stereo not drawn) was read as HT1080NT lethal inconclusive, KB-3-1 tox inconclusive, KB-V1 MDR tox inconclusive and HT1080 IDH1KD tx 21µM*.
For Cc1cc(=O)n2ccsc2n1 the results were HT1080NT lethal -6%, KB-3-1 tox inactive, KB-V1 MDR tox inactive, HT1080 IDH1KD tx 2% and IL-1B inflam inh 12.
For CCCCCCNC(=O)c1c(O)c2cccc3c2n(c1=O)CCC3 the results were HT1080NT lethal 0%, KB-3-1 tox inactive, KB-V1 MDR tox inactive, HT1080 IDH1KD tx 9% and IL-1B inflam inh 21.
For COC(=O)c1ccc(C(=O)OC)c(NC(=S)N2CCC(C(N)=O)CC2)c1 the results were HT1080NT lethal 22%, KB-3-1 tox inactive, KB-V1 MDR tox inactive, HT1080 IDH1KD tx 16% and IL-1B inflam inh 38.
CCOC(=O)C(=NCCOC)NNc1cc(Cl)ccc1Cl was read as HT1080NT lethal 6%, KB-3-1 tox inactive, KB-V1 MDR tox inconclusive, HT1080 IDH1KD tx 10% and IL-1B inflam inh 9.
Screening Cc1cc(C)c2c(N)c(C(=O)c3ccc(Cl)cc3)sc2n1 returned HT1080NT lethal -29%, KB-3-1 tox inactive, KB-V1 MDR tox inconclusive, HT1080 IDH1KD tx -28% and IL-1B inflam inh -28.

Screening data: PubChem BioAssay, National Center for Advancing Translational Sciences (NCATS)
